# In the library only some 9.2% were active in any assay of this set; here they are far more common.
# SMN2 splice enh – qHTS Assay for Enhancers of SMN2 Splice Variant Expression; HEK293 SMN2-luciferase splicing reporter, luminescence, 30-36 h; Potency, µM (titrated, usually from 46.1 µM), inactives show at the highest dose activity change, positive = activation, hits mostly activators; 210,000 compounds, 2.8% hits; note: % of control where 0% means no effect; nearly all actives have a fitted effect of over 55% in size
#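 qHTS luciferase splicing reporter: luminescence rises when SMN2 exon 7 is included in transfected HEK293 cells. Compound exposure lasted 30-36 h at 37C, with 4.5 mM final sodium butyrate as control, followed by a ONE-Glo read.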
# ELG1 DNA repair – qHTS screen for small molecules that inhibit ELG1-dependent DNA repair in human embryonic kidney (HEK293T) cells expressing luciferase-tagged ELG1. Potency, µM (doses to about 46.1 µM), for inactives: at the top dose activity change, negative = inhibition, most hits filed as inhibitors. 330,000 compounds, 2.3% hits. HEK293T ELG1-luciferase reporter, luminescence, 16 h; DNA damage induced by 5-fluorouridine; note: % is set by controls: 0 for no effect and ±100 for the full control effect; nearly all actives have a fitted effect of over 55% in size
#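 Step one: seed 2,000 cells per well. Step two: pin-transfer compound or DMSO alongside 5-fluorouridine. Step three: incubate 16 hr, 37 °C, 5% CO2. Step four: add ONE-Glo, wait 30 min, read luminescence.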
# Rab9 prom act – qHTS Assay for Rab9 Promoter Activators; Huh7 Rab9 promoter-luciferase reporter, luminescence, 24 h; Potency, µM (highest dose often 9.22 µM), for the others: at the top dose activation, negative = inhibition, most hits filed as activators; 320,000 compounds, 2.8% hits; AID 485297, 2010; note: % of control where 0% means no effect; nearly all actives have a fitted effect of over 60% in size
#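 Promoter activation is measured as luciferase luminescence in Huh7 cells stably transfected with a Rab9 promoter–luciferase construct, following 24 h compound exposure at 37 °C and 10 min reagent incubation at ambient temperature.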
# ELG1 genotoxic – qHTS screen for small molecules that induce genotoxicity in human embryonic kidney (HEK293T) cells expressing luciferase-tagged ELG1. HEK293T ELG1-luciferase reporter, luminescence, 16 h. Potency, µM (series often up to 46 µM), inactives show top-dose activity change, positive = activation, usual class: activators. 330,000 compounds, 1.3% hits. AID 504466, 2011; note: % of control where 0% means no effect; nearly all actives have a fitted effect of over 60% in size
#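 After overnight (16 hr) compound treatment at 37 °C, ELG1-luciferase HEK293T cells were lysed with ONE-Glo; luminescence quantified 30 min later at room temperature.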
# NPC1 promoter act – qHTS Assay for NPC1 Promoter Activators; Huh7 NPC1 promoter luciferase reporter, 24 h; Potency, µM (series often up to 9.22 µM), for inactives: at the top dose activation, hits mostly activators; 320,000 compounds, 2.4% hits; AID 485313, 2010; note: % of control where 0% means no effect; nearly all actives have a fitted effect of over 60% in size
#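 Luminescence from an NPC1 promoter-driven luciferase reporter in stably transfected Huh7 cells was measured after 24 h compound treatment at 37 °C, followed by 10 min ambient incubation with luciferase detection reagent.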
# FLuc counter – qHTS profiling assay for firefly luciferase inhibitor/activator using purifed enzyme and Km concentrations of substrates (counterscreen for miR-21 project); Luciferin 4-monooxygenase (Photinus pyralis), P08659; purified FLuc, Km substrates, luminescence inhibition; Potency, µM (doses to about 57.5 µM), without a hit: at the highest dose activity change, negative = inhibition, hits mostly inhibitors; 360,000 compounds, 6.9% hits; AID 588342, 2011;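 note: plate controls were vehicle for no effect and reference inhibitor for full effect; nearly all actives have a fitted effect of over 55% in size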
# Target sequence (P08659 whole entry, looked up): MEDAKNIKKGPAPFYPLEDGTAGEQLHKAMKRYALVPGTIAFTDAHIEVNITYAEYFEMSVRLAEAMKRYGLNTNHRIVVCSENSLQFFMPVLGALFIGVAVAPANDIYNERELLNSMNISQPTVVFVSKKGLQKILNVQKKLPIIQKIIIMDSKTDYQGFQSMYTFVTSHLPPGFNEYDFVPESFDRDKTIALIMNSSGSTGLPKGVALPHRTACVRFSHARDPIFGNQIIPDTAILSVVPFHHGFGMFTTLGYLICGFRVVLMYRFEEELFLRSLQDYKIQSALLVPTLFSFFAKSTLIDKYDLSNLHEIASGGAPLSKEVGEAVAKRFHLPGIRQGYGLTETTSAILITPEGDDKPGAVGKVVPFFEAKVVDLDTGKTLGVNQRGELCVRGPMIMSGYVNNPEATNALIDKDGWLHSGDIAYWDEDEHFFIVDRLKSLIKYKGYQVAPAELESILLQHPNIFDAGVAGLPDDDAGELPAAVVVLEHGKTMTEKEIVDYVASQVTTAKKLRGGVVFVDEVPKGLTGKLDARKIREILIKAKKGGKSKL
#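 Purified P. pyralis luciferase (10nM final) with 10uM D-luciferin and 10uM ATP (Km levels) in 50mM Tris acetate pH 7.5, 10mM Mg acetate, 0.01% Tween-20, 0.05% BSA; qHTS 6-point titration, ~60 µM downward; luminescence read.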
# * marks the source's active call; other numbers are inactive results; u = inconclusive; x = not tested or not shown; [ ] = another dose, or the depositor's remark. Calls come from the whole dose curve; as a rule, active = well fitted curve in the direction sought with a large enough effect; inconclusive = small, poorly fitted or top-dose-only effect, or another doubt; inactive = no such curve, though single readings can be large; an effect the other way counts as inactive or inconclusive. Potency is the fitted concentration of half-maximal effect.
SMILES,SMN2 splice enh,ELG1 DNA repair,Rab9 prom act,ELG1 genotoxic,NPC1 promoter act,FLuc counter
COc1ccc(C2=NS(=O)(=O)N(C)C(C(=O)Nc3ccc(C)cc3)=C2)cc1,x,-2%,1%,-1%,0%,-16%
CC1(C)Cc2c(sc(NC(=O)c3ccc4ncsc4c3)c2C(N)=O)C(C)(C)N1,u,u,u,16µM*,u,u
Nc1ccc(Cl)c(-c2nc3ncccc3o2)c1,u,u,16%,6%,20%,u
CCN(c1ccccc1)S(=O)(=O)c1cc2c(cc1C)NC(=O)CO2,x,1%,6%,-2%,-3%,1%
CN1CCc2c(sc(NC(=O)c3ccc4ccccc4c3)c2C(N)=O)C1,x,u,u,10µM*,u,2.7µM*
Cc1cccc(-n2nnc(C(=O)NCc3ccc4c(c3)OCO4)c2N)c1,6%,-8%,7%,-3%,7%,2%
O=C(CCN1C(=O)/C(=C/c2ccccc2)SC1=S)Nc1cccnc1,x,-1%,3%,-1%,0%,-10%
O=C(NCCCc1nc2ccccc2n1Cc1ccc(F)cc1)C1CCCCC1,-5%,x,x,x,x,-13%
COc1ccc(-c2cc(C(=O)Nc3ccccc3N3CCOCC3)c3ccccc3n2)cc1OC,-58%,12µM*,2%,-18%,-7%,u
Cc1ccc2c(c1)C(N1CCCC1=O)CC(c1ccco1)N2 (stereo not given),13µM*,u,2.2µM*,u,3.2µM*,1.2µM*
Cc1cccc(Cn2cc(C(=O)c3ccccc3)c(=O)c3cc4c(cc32)OCO4)c1,7%,x,x,x,x,-3%
Cc1ccc(CNC(=O)CCCn2c(=O)c3ccccc3n(Cc3ccccc3Cl)c2=O)cc1,2%,x,x,x,x,-6%
CCOc1ccc(/C=C2\SC(=S)N(CCC(=O)Nc3cccc(C(=O)O)c3)C2=O)cc1,x,25%,u,u,29%,2.1µM*
Cc1cc(Br)ccc1OCC(=O)NC1CCCC1,x,20%,-6%,u,-7%,u
CC(=O)CCC(=O)N1CCCC(CNC(=O)c2ccc(-c3ccccc3)cc2)C1 (stereo not given),x,14%,25%,4%,17%,11µM*
Cc1nc2ccc(CCO)cc2s1,0%,17%,-4%,3%,-2%,-13%
Cc1ccc(/C=N/NC(=O)c2cc3c(ccc4ccccc43)o2)o1,x,u,3%,-4%,5%,u
CCCCc1nnc(NC(=O)c2ccc3c(=O)n4c(nc3c2)CCC4)s1,x,0%,2%,1%,-2%,-1%
Cc1nnc(SCC(=O)N(CC(C)C)c2c(N)n(Cc3ccccc3)c(=O)[nH]c2=O)n1N,x,u,-2%,-5%,-1%,1%
N#CCc1nc(CSc2nc3ccccc3s2)cs1,25%,u,u,18µM*,29%,u
Cc1c(C2CCN(CCc3ccccc3)CC2)noc1-c1ccc(Cl)cc1,-24%,x,x,x,x,x
O=C(COC(=O)CCCNC(=O)c1ccc(Cl)cc1)Nc1cc(Cl)c(Cl)cc1Cl,5%,15%,-1%,7%,0%,u
O=C(CSCc1cccc(F)c1)N1CCN(c2ccccc2)CC1,13µM*,u,u,13µM*,3.2µM*,13µM*
Cc1cc2ncc(C(=O)N=CN(C)C)cn2n1,-3%,7%,0%,12%,-1%,-1%
CCN(CC)S(=O)(=O)c1ccc(N2CCOCC2)c(NC(=O)CC23CC4CC(CC(Br)(C4)C2)C3)c1,-13%[1.84 µM],9.2µM*,1%,0%,-7%,1%
Cc1nn(CC(=O)NC2CC2)c(=O)c2cc3cc(F)ccc3n12,-11%,x,x,x,x,-4%

# High-throughput results from PubChem.
